Assay outcomes (PubChem BioAssay)
MazEF act: increases E. coli MazEF RNase cleavage of RNA. P0AE70. FAM/BHQ RNA-DNA oligo cleavage fluorescence, 5 h. activation, % at 20 µM. hit rate 0.32% among 350,000; in the data active = activation above about 50%
Target sequence (P0AE70 whole entry, looked up): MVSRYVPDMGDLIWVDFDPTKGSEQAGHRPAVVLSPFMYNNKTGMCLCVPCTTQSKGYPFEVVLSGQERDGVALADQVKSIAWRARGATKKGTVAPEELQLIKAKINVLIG
Bead autofluor: counter-screen for toxin protease inhibitors: compound fluorescence; compound autofluorescence counterscreen, microsphere flow cytometry; active compounds read high; fluorescence intensity (no concentration beside the values); hit rate 3.1% among 360,000; AID 624483; in the data active = fluorescence intensity above about 16000; inconclusive = no clear call, values can overlap the other calls
BoNT-F LC inh: blocks Botulinum neurotoxin F light chain protease; Multiplex microsphere protease cleavage assay, flow cytometry; inhibition, % at 10 µM; hit rate 0.22% among 360,000; AID 588497; in the data active = inhibition above about 35%, passing the limit was not always enough; inconclusive = no clear call, values can overlap the other calls; note: plate controls were buffer without enzyme for full effect and enzyme alone for no effect
BoNT A protease: BoNT A light chain protease inhibition | multiplex microsphere protease substrate cleavage, flow cytometry | inhibition, % at 10 µM | hit rate 0.17% among 360,000; note: plate controls were buffer without enzyme for full effect and enzyme alone for no effect
Anthrax LF inh2: blocks Bacillus anthracis lethal factor protease. P15917. multiplex microsphere protease cleavage assay, LF. inhibition, % at 10 µM. hit rate 0.12% among 360,000; note: plate controls were buffer without enzyme for full effect and enzyme alone for no effect
DUSP3 inh: DUSP3 (human) phosphatase inhibition | AID 1654 | inhibition, % at 13.3 µM | hit rate 0.52% among 290,000 | recombinant VHR phosphatase, pNPP absorbance | P51452; in the data active = inhibition above about 50%
Target sequence (P51452 whole entry, looked up): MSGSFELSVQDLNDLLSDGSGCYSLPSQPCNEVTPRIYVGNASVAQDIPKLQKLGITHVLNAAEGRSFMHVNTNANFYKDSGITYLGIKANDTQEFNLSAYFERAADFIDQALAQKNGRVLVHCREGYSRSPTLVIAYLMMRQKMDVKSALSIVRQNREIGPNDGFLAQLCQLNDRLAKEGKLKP
* hit, by the source's call; ? = inconclusive; . = not tested or not shown; ! = not confirmed by another sample. Sampled rows, rich in hits. Any-hit rate of the full collection: about 4.1%. Cut-off read from the data, not from the text of the source, unless noted: active = inhibition above about 30%; inconclusive = no clear call, values can overlap the other calls; inactive = below that.

SMILES	MazEF act	Bead autofluor	BoNT-F LC inh	BoNT A protease	Anthrax LF inh2	DUSP3 inh
COc1ccc2c(c1)C(C)(Cc1ccc(C(=O)c3ccccc3)cc1)C(=O)N2 (configuration not stated)	.	2846	0	0	-2	.
COCCC1CCCCN1C(=O)c1cc(COc2cccc(C(C)=O)c2)on1 (configuration not stated)	5	.	.	.	.	18
O=C(CCC1CCCCC1)Nc1ccccc1O	5	16345*	0	0	-2	-1
CCOC(=O)c1cnc(-n2cc(C)cn2)nc1NCc1ccc2c(c1)OCO2	-5	21542*	-2	?	0	35
Cc1ccc(CNC(=O)C2CCC(=O)N2Cc2ccccc2Cl)cc1 (configuration not stated)	-3	3785	33	-2	2	10
CCCn1nc([N+](=O)[O-])c(C(C#N)c2nc3ccccc3o2)c(Cl)c1=O (configuration not stated)	-2	2461	-4	0	-3	-28
Cc1nc(C)c(C(=O)Nc2ccccc2-c2ccccc2)o1	-9	23592*	1	0	-1	19
Cc1ccccc1NC1=NC(=S)N(CC(N)=O)C12CCOC(C)(C)C2 (configuration not stated)	10	3102	45*	-2	13	20
O=C1/C(=C\c2ccc3c(c2)OCO3)CCC/C1=C/c1ccc2c(c1)OCO2	-3	4214	-15	1	4	15
CC(=O)c1cccc(NC(=O)CCCCCn2nnc3ccccc3c2=O)c1	10	3368	-5	0	-1	-29
O=Cc1c(NCc2ccccc2Cl)c2ccccc2[nH]c1=O	-5	.	.	.	.	5
COc1ccc(-c2nnc3sc(-c4ccccc4OC)nn23)cc1	13	9350	5	1	6	2
O=C(NC1CC2CCCC(C1)N2C(=S)Nc1ccccc1)C1CC1 (configuration not stated)	3	3422	29	0	-1	22
Cc1cc(C(=O)N2CCN(C(c3ccccc3)c3ccccc3)CC2)no1	-11	23268*	-5	-3	-2	4
CN(C)C(CNC(=O)c1sc2ccccc2c1Cl)c1ccco1 (configuration not stated)	-8	4043	-3	0	-2	.
COc1ccccc1CN(CC(=O)NCc1ccco1)C(=O)CNS(=O)(=O)c1ccc(C)cc1	-2	3636	-25	-1	-6	-8
CCOC(=O)C1CCN(C(C(=O)Nc2ccc3c(c2)OCCO3)c2ccccc2)CC1 (configuration not stated)	6	3069	12	0	-2	53*
Cc1cc(C)cc(NC(=O)C2CCCN(c3nc(C)cc(C)n3)C2)c1 (configuration not stated)	-15	22398*	-3	-1	-9	32
Cc1ccc(Nc2c([N+](=O)[O-])cc(C(=O)N3CC(=O)Nc4ccccc43)cc2[N+](=O)[O-])c(C)c1	10	2763	-7	-1	-7	18
CC(=O)Nc1ccc(NC(=O)C2CCN(S(=O)(=O)c3ccc4c(c3)OCCO4)CC2)cc1	4	3767	-2	0	-5	.
CC(=O)c1ncnn1CC(=O)c1ccc(Cl)cc1Cl	-6	22669*	-1	-2	2	-3
Cc1nn(C)c(Oc2ccccc2)c1CCNC(=O)CCl	11	4034	0	0	-2	36
O=[N+]([O-])c1ccc2c(c1)C(=NO)c1cc(Cl)c(Cl)cc1-2	3	3600	-8	1	-3	.
CN(C)c1nc2n(c(=O)n1)C(C#N)CS2 (configuration not stated)	-5	16338*	-2	0	2	-13
CCCn1c(=O)c(C(=O)NCCc2ccccc2)c(O)c2ccccc21	-19	3838	11	0	4	54*
SMILES	MazEF act	Bead autofluor	BoNT-F LC inh	BoNT A protease	Anthrax LF inh2	DUSP3 inh
Nn1c(COc2ccccc2F)nnc1SCC(=O)NCC1CCCO1 (configuration not stated)	-6	3674	-3	0	0	.
CCCCC1CCC(C(=O)NCc2ccc3c(c2)OCO3)CC1 (configuration not stated)	3	23610*	-2	-2	0	-11
CC1CCCCN1CCNC(=O)CN1C(=O)CSc2ccc(S(=O)(=O)N3CCCCC3)cc21 (configuration not stated)	9	7313	4	3	1	14
Cc1ccsc1C1C2=C(CCCC2=O)Nc2ncnn21 (configuration not stated)	0	22735*	-3	0	2	12
CCC(=O)N1CN(S(=O)(=O)c2ccc(C)cc2)CC1C (configuration not stated)	4	21656*	-3	-3	-2	36
CC(=O)c1ccc(NC(=O)C2CC(=O)N(Cc3ccccc3)C2)cc1 (configuration not stated)	8	17232*	10	7	-14	10
O=C(CNC(=O)c1ccco1)NCC(=O)OCc1cccc(C(=O)Oc2ccccc2)c1	-5	11097	-10	-1	-3	9
O=c1c2c([nH]c3ccccc13)CCCCCC2	3	22192*	-3	?	-6	-2
O=c1[nH]c(=O)n(Cc2ccco2)c2c1C(C(F)(F)F)(C(F)(F)F)N=C(C1CCCCC1)N2	3	20476*	2	2	-15	3
CCC(=O)N1CCN(c2cc(N3CCCC3)c(F)cc2[N+](=O)[O-])CC1	8	3967	-1	0	-2	.
Cn1c(N)c(C(=O)Nc2ccc3ccccc3c2)sc1=S	11	21788*	2	?	-1	-1
Cn1c(SCc2cccc(Cl)c2)nc(C(F)(F)F)cc1=O	1	18749*	3	2	-6	3
O=C(CNC(=O)C1COc2ccccc2O1)N/N=C\c1ccccc1Cl (configuration not stated)	5	5235	2	2	2	56*
CCC(C)NC(=O)Nc1ccc2c(c1)N(C)C(=O)c1ccccc1S2 (configuration not stated)	4	16200*	1	0	-1	10
CC(C)Oc1ccc(S(=O)(=O)N2CCOCC2)cc1NC(=O)Cc1cccs1	3	?	?	-180	-40	.
CCOC(=O)C1=C(C)NC(=O)NC1c1ccc(Cl)cc1Cl (configuration not stated)	7	20836*	2	3	-8	-22
Oc1ccc(/C=C/c2nc(-c3ccccc3O)n(-c3ccccc3)n2)cc1	7	24194*	-4	-2	-5	23
CCOC(=O)c1sc2nc(Cc3ccc(Cl)cc3)[nH]c(=S)c2c1C	3	4401	4	0	-4	25
Cc1ccc(C(C)NC(=O)c2ccncc2)cc1C (configuration not stated)	4	5880	1	1	-4	2
CCc1sc(NS(C)(=O)=O)nc1-c1ccccc1	9	23262*	-3	-1	-4	32
COc1ccc(NC(=O)Nc2ccc3nc([C@@H]4O[C@H](CO)[C@@H](O)[C@H](O)[C@H]4O)[nH]c3c2)cc1OC1CCCC1	.	5533	-4	-1	-5	.
CCN(C[C@H]1N[C@@](Cc2ccccc2)(C(=O)OC)[C@H]2C(=O)N(Cc3ccccc3)C(=O)[C@@H]12)C(=O)Nc1ccc(Cl)cc1	-3	3767	2	0	-5	.
CN(C(=O)c1ccc2c(=O)n3c(nc2c1)CCCCC3)c1ccccc1Cl	5	5865	-9	1	7	20
